# Paper PMC5540273 (PLoS ONE, 2017)
# Where two headings read alike, the source gives them in different places.
# What was measured:
# p38-alpha = tested on: T1, p38-alpha; settings: n = 1
# T1 construct: gene MAPK14
# ULK3 = settings: concentration: 1 μM, replicates: in singlicate; n = 1
# VEGFR2 = tested on: T2, VEGFR2; settings: concentration: 1 μM, replicates: in singlicate; n = 1
# T2 construct: gene KDR
# VPS34 = tested on: T3, VPS34; settings: concentration: 1 μM, replicates: in singlicate; n = 1
# T3 construct: gene PIK3C3
# VRK2 = settings: concentration: 1 μM, replicates: in singlicate; n = 1
# WEE1 = settings: concentration: 1 μM, replicates: in singlicate; n = 1
# WEE2 = settings: concentration: 1 μM, replicates: in singlicate; n = 1
# WNK1 = settings: concentration: 1 μM, replicates: in singlicate; n = 1
# WNK2 = settings: concentration: 1 μM, replicates: in singlicate; n = 1
# WNK3 = settings: concentration: 1 μM, replicates: in singlicate; n = 1
# WNK4 = settings: concentration: 1 μM, replicates: in singlicate; n = 1
# YANK1 = tested on: T4, YANK1; settings: concentration: 1 μM, replicates: in singlicate; n = 1
# T4 construct: gene STK32A
# YANK2 = tested on: T5, YANK2; settings: concentration: 1 μM, replicates: in singlicate; n = 1
# T5 construct: gene STK32B
# YANK3 = tested on: T6, YANK3; settings: concentration: 1 μM, replicates: in singlicate; n = 1
# T6 construct: gene STK32C
# YES = tested on: T7, YES; settings: concentration: 1 μM, replicates: in singlicate; n = 1
# T7 construct: gene YES1
# YSK1 = tested on: T8, YSK1; settings: concentration: 1 μM, replicates: in singlicate; n = 1
# T8 construct: gene STK25
# YSK4 = tested on: T9, YSK4; settings: concentration: 1 μM, replicates: in singlicate; n = 1
# T9 construct: gene MAP3K19
# ZAK = settings: concentration: 1 μM, replicates: in singlicate; n = 1
# ZAP70 = settings: concentration: 1 μM, replicates: in singlicate; n = 1
# p38-beta = tested on: T10, p38-beta; settings: concentration: 1 μM, replicates: in singlicate; n = 1
# T10 construct: gene MAPK11
# [1] = concentration: 1 μM, replicates: in singlicate
# 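Further: KINOMEscan kinase panel screen.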
structure (smiles),measurement,setting,value
O=C(NCc1cccs1)c1cc(C(=O)c2c(Cl)cccc2Cl)c[nH]1 [GW823670],%Inh,p38-alpha; 1 µM,23%
CN1C(=O)C(Nc2cc(Cl)c(O)c(Cl)c2)=C(c2ccc(Cl)cc2)C1=O [SB-404321],%Inh,ULK3,0%
same,%Inh,VEGFR2,0%
same,%Inh,VPS34,0%
same,%Inh,VRK2,90.3%
same,%Inh,WEE1,0%
same,%Inh,WEE2,15%
same,%Inh,WNK1,0%
same,%Inh,WNK2,35%
same,%Inh,WNK3,0%
same,%Inh,WNK4,0%
same,%Inh,YANK1,0%
same,%Inh,YANK2,0%
same,%Inh,YANK3,0%
same,%Inh,YES,0%
same,%Inh,YSK1,0%
same,%Inh,YSK4,0%
same,%Inh,ZAK,0%
same,%Inh,ZAP70,0%
same,%Inh,p38-alpha; [1],2%
same,%Inh,p38-beta,0%
CCC(=O)c1c(-c2ccccc2)c2cc(Cl)ccc2c(=O)n1Cc1ccc(C(=O)O)cc1,%Inh,ULK3,0%
same,%Inh,VEGFR2,0%
same,%Inh,VPS34,7%
same,%Inh,VRK2,0%
same,%Inh,WEE1,0%
same,%Inh,WEE2,4%
same,%Inh,WNK1,0%
same,%Inh,WNK2,0%
same,%Inh,WNK3,0%
same,%Inh,WNK4,0%
same,%Inh,YANK1,0%
same,%Inh,YANK2,4%
same,%Inh,YANK3,5%
same,%Inh,YES,0%
same,%Inh,YSK1,0%
same,%Inh,YSK4,0%
same,%Inh,ZAK,0%
same,%Inh,ZAP70,0%
same,%Inh,p38-alpha; [1],23%
same,%Inh,p38-beta,0%
O=C(Nc1ccc2c(c1)OCO2)NC1CCN(c2ccnc(NCc3ccc(F)cc3)n2)CC1 [GSK1379859],%Inh,ULK3,0%
same,%Inh,VEGFR2,0%
same,%Inh,VPS34,7%
same,%Inh,VRK2,0%
same,%Inh,WEE1,12%
same,%Inh,WEE2,0%
same,%Inh,WNK1,0%
same,%Inh,WNK2,0%
same,%Inh,WNK3,0%
same,%Inh,WNK4,13%
same,%Inh,YANK1,11%
same,%Inh,YANK2,0%
same,%Inh,YANK3,0%
same,%Inh,YES,9%
same,%Inh,YSK1,0%
same,%Inh,YSK4,0%
same,%Inh,ZAK,0%
same,%Inh,ZAP70,0%
same,%Inh,p38-alpha; [1],0%
same,%Inh,p38-beta,0%
Nc1nccc2scc(-c3ccc4c(c3)CCN4C(=O)Cc3ccccc3)c12 [GSK2576924],%Inh,ULK3,12%
same,%Inh,VEGFR2,5%
same,%Inh,VPS34,0%
same,%Inh,VRK2,0%
same,%Inh,WEE1,14%
same,%Inh,WEE2,0%
same,%Inh,WNK1,17%
same,%Inh,WNK2,26%
same,%Inh,WNK3,27%
same,%Inh,WNK4,0%
same,%Inh,YANK1,10%
same,%Inh,YANK2,9%
same,%Inh,YANK3,0%
same,%Inh,YES,5%
same,%Inh,YSK1,0%
same,%Inh,YSK4,36%
same,%Inh,ZAK,0%
same,%Inh,ZAP70,0%
same,%Inh,p38-alpha; [1],0%
same,%Inh,p38-beta,0%
COc1cccc(C2=C(Nc3cccc(C(=O)O)c3)C(=O)NC2=O)c1 [SB-390770],%Inh,ULK3,9%
same,%Inh,VEGFR2,11%
same,%Inh,VPS34,34%
same,%Inh,VRK2,16%
same,%Inh,WEE1,0%
same,%Inh,WEE2,7%
same,%Inh,WNK1,3%
same,%Inh,WNK2,18%
same,%Inh,WNK3,5%
same,%Inh,WNK4,0%
same,%Inh,YANK1,12%
same,%Inh,YANK2,0%
same,%Inh,YANK3,16%
same,%Inh,YES,8%
same,%Inh,YSK1,0%
same,%Inh,YSK4,14%
same,%Inh,ZAK,41%
same,%Inh,ZAP70,7%
same,%Inh,p38-alpha; [1],0%
same,%Inh,p38-beta,11%
CCn1c(-c2ccoc2)nc2cnccc21 [SB-733887],%Inh,ULK3,11%
same,%Inh,VEGFR2,65%
same,%Inh,VPS34,0%
same,%Inh,VRK2,8%
same,%Inh,WEE1,4%
same,%Inh,WEE2,0%
same,%Inh,WNK1,15%
same,%Inh,WNK2,18%
same,%Inh,WNK3,19%
same,%Inh,WNK4,0%
same,%Inh,YANK1,0%
same,%Inh,YANK2,4%
same,%Inh,YANK3,27%
same,%Inh,YES,0%
same,%Inh,YSK1,12%
same,%Inh,YSK4,49%
same,%Inh,ZAK,34%
same,%Inh,ZAP70,0%
same,%Inh,p38-alpha; [1],0%
same,%Inh,p38-beta,0%
COc1cc2ncn(-c3cc(OCc4ccncc4Br)c(C(N)=O)s3)c2cc1OC [GW854278],%Inh,ULK3,36%
same,%Inh,VEGFR2,31%
same,%Inh,VPS34,58%
same,%Inh,VRK2,24%
same,%Inh,WEE1,0%
same,%Inh,WEE2,18%
same,%Inh,WNK1,19%
same,%Inh,WNK2,35%
same,%Inh,WNK3,64%
same,%Inh,WNK4,0%
same,%Inh,YANK1,0%
same,%Inh,YANK2,0%
same,%Inh,YANK3,0%
same,%Inh,YES,0%
same,%Inh,YSK1,0%
same,%Inh,YSK4,61%
same,%Inh,ZAK,15%
same,%Inh,ZAP70,0%
same,%Inh,p38-alpha; [1],4%
same,%Inh,p38-beta,0%
CCS(=O)(=O)c1ccc(OC)c(Nc2ncc(-c3ccc(F)cc3)o2)c1.Cl [GW591947],%Inh,ULK3,0%
same,%Inh,VEGFR2,0%
same,%Inh,VPS34,21%
same,%Inh,VRK2,0%
same,%Inh,WEE1,12%
same,%Inh,WEE2,0%
same,%Inh,WNK1,2%
same,%Inh,WNK2,4%
same,%Inh,WNK3,21%
same,%Inh,WNK4,0%
same,%Inh,YANK1,11%
same,%Inh,YANK2,2%
same,%Inh,YANK3,2%
same,%Inh,YES,6%
same,%Inh,YSK1,3%
same,%Inh,YSK4,10%
same,%Inh,ZAK,0%
same,%Inh,ZAP70,0%
same,%Inh,p38-alpha; [1],0%
same,%Inh,p38-beta,0%
Nc1ncnc2c1ncn2-c1ccc(Cl)cc1 [AH2635],%Inh,ULK3,2%
same,%Inh,VEGFR2,0%
same,%Inh,VPS34,0%
same,%Inh,VRK2,15%
same,%Inh,WEE1,0%
same,%Inh,WEE2,11%
same,%Inh,WNK1,0%
same,%Inh,WNK2,0%
same,%Inh,WNK3,34%
same,%Inh,WNK4,32%
same,%Inh,YANK1,0%
same,%Inh,YANK2,0%
same,%Inh,YANK3,0%
same,%Inh,YES,0%
same,%Inh,YSK1,0%
same,%Inh,YSK4,27%
same,%Inh,ZAK,0%
same,%Inh,ZAP70,0%
same,%Inh,p38-alpha; [1],32%
same,%Inh,p38-beta,0%
